From ChEMBL document CHEMBL3988442, “University of Dundee, Small-Polar-MMV Screening Library” (2021) come the findings set out here.

For part of these data: Results with a measured potency or affinity are listed apart.

Design in all cases: scale not given: direction of the effect not stated beside the values
The target of test [1] is Protein translocase subunit SecA (Escherichia coli (strain K12)) (UniProt P10408). As to the kind of experiment: Assay to Identify E. coli SecA ATPase Inhibitors. The format is functional. The following applies: 30 µM.
In test [2] the target is T1, Ubiquitin-activating enzyme e1, putative (Leishmania donovani (strain BPK282A1)) (UniProt E9BSI1).
T1 sequence (whole entry): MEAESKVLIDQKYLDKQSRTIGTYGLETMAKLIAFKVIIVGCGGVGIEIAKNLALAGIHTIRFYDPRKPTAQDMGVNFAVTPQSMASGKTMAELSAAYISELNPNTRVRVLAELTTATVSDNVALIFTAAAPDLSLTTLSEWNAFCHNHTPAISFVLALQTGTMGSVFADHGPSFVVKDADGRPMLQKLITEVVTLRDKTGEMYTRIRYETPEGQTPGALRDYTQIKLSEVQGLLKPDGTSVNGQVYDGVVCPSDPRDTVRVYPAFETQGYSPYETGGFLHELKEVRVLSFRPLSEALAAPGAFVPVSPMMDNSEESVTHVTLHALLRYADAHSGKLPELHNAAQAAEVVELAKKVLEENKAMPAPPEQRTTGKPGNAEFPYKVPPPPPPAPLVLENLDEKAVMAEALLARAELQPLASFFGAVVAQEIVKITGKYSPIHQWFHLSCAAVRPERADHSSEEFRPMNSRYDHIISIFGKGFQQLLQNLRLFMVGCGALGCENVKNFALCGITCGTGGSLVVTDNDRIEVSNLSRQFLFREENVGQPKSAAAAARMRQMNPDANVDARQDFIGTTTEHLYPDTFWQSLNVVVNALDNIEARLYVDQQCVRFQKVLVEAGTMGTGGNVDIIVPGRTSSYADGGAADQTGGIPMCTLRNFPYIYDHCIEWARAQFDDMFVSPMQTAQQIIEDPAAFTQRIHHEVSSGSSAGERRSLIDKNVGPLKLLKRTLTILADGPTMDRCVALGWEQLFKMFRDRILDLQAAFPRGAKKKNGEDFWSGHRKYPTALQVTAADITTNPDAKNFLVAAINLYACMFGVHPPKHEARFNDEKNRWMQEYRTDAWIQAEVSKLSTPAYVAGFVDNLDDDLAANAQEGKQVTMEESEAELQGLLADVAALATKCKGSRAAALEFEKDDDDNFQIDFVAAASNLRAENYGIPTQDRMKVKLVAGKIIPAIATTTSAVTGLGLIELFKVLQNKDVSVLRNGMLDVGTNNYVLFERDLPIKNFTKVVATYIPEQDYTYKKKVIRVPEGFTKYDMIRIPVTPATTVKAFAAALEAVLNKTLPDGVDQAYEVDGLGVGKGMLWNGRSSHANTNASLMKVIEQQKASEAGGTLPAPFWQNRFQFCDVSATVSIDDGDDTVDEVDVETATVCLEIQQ
As to the kind of experiment: Leishmania donovani Ubiquitin Activating Enzyme (LdE1). The format is functional. The note with it: 30 µM.

The target of test [3] is Sialic acid-binding Ig-like lectin 9 (Homo sapiens) (UniProt Q9Y336). Briefly: Hs-Siglec9 ALPHAscreen SOP 20170721. The following applies: 10 µM.
The subject of test [4] is Trypanosoma cruzi. Briefly: Trypanosoma cruzi phosphomannomutase and mannose-1-phosphate guanylyltransferase assay. The format is functional. The following applies: 10 µM.
Test [5] deals with T2, Arginase-2, mitochondrial (Homo sapiens) (UniProt P78540).
T2 sequence (whole entry): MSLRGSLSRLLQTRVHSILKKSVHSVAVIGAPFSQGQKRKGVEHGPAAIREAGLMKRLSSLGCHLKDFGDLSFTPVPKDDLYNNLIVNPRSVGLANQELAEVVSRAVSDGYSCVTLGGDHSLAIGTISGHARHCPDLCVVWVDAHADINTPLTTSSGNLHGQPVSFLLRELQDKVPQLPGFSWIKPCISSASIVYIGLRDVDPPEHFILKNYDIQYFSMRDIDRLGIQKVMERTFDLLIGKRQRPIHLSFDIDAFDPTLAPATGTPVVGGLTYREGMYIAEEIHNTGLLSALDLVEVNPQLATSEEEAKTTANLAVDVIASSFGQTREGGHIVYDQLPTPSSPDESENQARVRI
As to the kind of experiment: in vitro enzyme assay to detect the production of urea directly proportional to the activity of Arginase II. Also: in the data most compounds retested in dose-response had high values. In kind it is functional. The following applies: 33.3 µM.

For test [6], the target named is T3, Proteasome subunit beta (Trypanosoma cruzi) (UniProt O96673).
T3 sequence (whole entry): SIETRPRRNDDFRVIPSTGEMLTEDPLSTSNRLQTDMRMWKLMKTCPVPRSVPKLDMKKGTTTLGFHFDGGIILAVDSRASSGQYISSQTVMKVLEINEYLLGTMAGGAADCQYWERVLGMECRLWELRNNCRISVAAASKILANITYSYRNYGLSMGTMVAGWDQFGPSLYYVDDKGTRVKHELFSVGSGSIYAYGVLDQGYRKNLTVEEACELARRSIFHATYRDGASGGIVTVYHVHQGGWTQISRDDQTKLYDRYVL
As to the kind of experiment: Trypanosoma cruzi proteasome chymotrypsin-like activity (TcProtChymo) assay. Also: in the data most compounds retested in dose-response had high values. In kind it is functional. The following applies: 9.37 µM.

The species entered for test [7] is Homo sapiens. Briefly: To identify inhibition of the IFN signalling (Jak-Stat) pathway via expression of an eGFP reporter gene under the control of an IFN-stimulated response element (ISRE) containing MxA promoter. In kind it is functional. The following applies: 30 µM. A general note: A reporter such as luciferase makes a cellular process visible.
Test [8] addresses T4, Tyrosyl-tRNA synthetase, putative (Trypanosoma cruzi (strain CL Brener)) (UniProt Q4DSP6).
T4 sequence (whole entry): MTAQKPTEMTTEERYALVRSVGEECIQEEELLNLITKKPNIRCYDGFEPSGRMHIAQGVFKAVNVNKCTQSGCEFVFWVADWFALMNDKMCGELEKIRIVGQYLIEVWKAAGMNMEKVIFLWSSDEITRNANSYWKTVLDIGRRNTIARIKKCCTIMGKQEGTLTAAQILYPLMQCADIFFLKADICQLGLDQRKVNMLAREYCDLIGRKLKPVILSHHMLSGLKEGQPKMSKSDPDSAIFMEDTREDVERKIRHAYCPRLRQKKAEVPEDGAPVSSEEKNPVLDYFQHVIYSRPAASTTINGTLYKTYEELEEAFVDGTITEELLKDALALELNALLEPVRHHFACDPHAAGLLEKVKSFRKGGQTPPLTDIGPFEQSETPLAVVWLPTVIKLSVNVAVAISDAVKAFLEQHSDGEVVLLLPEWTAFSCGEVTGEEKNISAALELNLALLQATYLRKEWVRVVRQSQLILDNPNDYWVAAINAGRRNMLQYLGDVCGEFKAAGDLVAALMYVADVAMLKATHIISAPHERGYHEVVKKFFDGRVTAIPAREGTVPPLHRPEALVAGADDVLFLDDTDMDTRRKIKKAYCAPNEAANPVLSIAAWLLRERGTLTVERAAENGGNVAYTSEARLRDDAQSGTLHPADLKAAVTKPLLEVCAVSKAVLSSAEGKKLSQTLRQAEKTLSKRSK
As to the kind of experiment: Trypanosoma cruzi tyrosyl tRNA synthetase (TcYRS) _High Tyrosine SOP. Also: in the data most compounds retested in dose-response had high values. The format is functional. The following applies: 30 µM.

In test [9] the target is T4, Tyrosyl-tRNA synthetase, putative (Trypanosoma cruzi (strain CL Brener)). Briefly: Trypanosoma cruzi tyrosyl tRNA synthetase (TcYRS) SOP. The format is functional. The note with it: 30 µM.
The target of test [10] is Chromo domain-containing protein 1 (Saccharomyces cerevisiae (strain ATCC 204508 / S288c) (Baker's yeast)) (UniProt P32657). Briefly: ScCHD-1 Enzyme Inhibition Assay. Also: in the data most compounds retested in dose-response had high values. The note with it: 30 µM. The format is functional.
Chromo domain-containing protein 1 (Saccharomyces cerevisiae (strain ATCC 204508 / S288c) (Baker's yeast)), sequence (P32657 whole entry, the tested form may be a part): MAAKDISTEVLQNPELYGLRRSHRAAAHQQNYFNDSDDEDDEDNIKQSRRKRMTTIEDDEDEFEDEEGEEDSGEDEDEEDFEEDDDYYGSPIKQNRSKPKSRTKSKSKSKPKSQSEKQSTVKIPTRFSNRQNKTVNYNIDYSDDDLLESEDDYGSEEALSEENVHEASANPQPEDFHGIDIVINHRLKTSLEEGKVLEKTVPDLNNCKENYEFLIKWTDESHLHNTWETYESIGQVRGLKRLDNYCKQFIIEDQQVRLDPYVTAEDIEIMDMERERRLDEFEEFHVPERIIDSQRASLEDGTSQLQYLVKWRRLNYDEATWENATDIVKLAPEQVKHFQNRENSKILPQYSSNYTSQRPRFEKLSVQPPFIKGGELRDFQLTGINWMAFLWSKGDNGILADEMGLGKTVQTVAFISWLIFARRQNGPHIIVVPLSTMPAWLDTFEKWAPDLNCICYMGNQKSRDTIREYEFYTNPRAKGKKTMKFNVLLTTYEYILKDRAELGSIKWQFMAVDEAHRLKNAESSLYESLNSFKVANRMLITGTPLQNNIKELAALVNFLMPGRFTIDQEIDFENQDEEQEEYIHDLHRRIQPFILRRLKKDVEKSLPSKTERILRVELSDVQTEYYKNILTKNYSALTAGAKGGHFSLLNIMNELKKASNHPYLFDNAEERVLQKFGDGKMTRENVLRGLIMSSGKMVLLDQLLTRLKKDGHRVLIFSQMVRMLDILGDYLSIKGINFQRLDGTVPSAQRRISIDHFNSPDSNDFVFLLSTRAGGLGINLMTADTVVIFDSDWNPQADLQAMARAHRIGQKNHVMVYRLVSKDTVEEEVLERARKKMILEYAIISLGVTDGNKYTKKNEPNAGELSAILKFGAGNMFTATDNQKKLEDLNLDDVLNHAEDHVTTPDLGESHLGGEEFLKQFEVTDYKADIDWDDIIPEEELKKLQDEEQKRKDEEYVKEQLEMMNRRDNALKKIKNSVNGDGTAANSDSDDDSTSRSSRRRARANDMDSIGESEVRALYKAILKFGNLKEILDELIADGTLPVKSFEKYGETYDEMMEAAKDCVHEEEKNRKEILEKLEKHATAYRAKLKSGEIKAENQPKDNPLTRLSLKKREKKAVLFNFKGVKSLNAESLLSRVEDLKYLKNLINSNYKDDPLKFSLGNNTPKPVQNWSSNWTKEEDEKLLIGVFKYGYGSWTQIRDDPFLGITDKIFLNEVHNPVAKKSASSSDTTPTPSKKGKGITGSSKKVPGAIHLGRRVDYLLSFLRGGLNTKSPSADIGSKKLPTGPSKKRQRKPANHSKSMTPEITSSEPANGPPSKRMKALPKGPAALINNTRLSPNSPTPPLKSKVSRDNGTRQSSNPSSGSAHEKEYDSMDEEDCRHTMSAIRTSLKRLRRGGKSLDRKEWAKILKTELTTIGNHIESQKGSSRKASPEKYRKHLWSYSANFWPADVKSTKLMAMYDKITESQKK

Protein translocase subunit SecA (Escherichia coli (strain K12)), sequence (P10408 whole entry): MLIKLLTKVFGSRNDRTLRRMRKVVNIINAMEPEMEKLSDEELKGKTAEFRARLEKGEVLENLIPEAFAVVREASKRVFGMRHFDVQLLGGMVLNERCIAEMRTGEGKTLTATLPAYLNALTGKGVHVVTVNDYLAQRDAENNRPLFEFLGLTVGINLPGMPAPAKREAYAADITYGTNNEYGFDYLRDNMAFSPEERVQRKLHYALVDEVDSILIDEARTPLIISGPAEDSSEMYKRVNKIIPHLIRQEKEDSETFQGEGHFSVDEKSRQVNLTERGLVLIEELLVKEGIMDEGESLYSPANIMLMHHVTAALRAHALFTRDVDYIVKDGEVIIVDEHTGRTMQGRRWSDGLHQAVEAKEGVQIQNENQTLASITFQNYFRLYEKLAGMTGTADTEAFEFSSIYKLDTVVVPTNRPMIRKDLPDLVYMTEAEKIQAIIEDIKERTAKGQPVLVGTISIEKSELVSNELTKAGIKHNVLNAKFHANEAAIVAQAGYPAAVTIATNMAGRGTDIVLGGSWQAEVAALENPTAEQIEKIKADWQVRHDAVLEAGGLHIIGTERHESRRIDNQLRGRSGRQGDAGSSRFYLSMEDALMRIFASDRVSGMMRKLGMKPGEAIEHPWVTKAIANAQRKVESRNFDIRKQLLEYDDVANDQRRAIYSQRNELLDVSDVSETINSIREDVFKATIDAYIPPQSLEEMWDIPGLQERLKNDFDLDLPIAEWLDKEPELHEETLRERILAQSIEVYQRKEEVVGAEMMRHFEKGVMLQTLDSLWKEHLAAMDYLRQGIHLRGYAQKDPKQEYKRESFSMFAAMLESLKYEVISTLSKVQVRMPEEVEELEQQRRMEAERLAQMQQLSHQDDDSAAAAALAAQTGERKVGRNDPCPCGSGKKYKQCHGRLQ
Sialic acid-binding Ig-like lectin 9 (Homo sapiens), sequence (Q9Y336 whole entry): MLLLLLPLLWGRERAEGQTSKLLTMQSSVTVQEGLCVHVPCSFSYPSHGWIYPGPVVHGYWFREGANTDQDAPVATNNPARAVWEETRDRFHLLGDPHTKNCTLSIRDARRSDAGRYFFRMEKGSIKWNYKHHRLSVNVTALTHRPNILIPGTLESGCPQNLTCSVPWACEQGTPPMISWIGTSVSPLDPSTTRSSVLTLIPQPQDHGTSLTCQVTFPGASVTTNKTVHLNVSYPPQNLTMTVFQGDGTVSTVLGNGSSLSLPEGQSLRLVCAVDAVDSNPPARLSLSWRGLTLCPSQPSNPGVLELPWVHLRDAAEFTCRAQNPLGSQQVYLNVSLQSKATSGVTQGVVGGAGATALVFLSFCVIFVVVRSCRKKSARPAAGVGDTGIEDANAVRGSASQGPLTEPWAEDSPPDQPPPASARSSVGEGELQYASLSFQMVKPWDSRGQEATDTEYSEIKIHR

For the molecule `Cc1cccnc1CNCC1(O)CCCN(Cc2ccc(F)cc2)C1=O` (stereo not given), the Percent Effect in [1] is -5.67%; in test [2] it was 8.11%; in test [3] it was 19.1%; in test [4] it was 9.41%; in [5], 29.7%; in test [6], -0.514%. The Percent Effect in test [7] was 5.17%; in test [8] it was 15.4%; in test [9], 29.3%; in [10], -3.8%.

As to `CCS(=O)(=O)N1CCC2(CC1)CN(Cc1ccccn1)C(=O)CO2`, the Percent Effect was 2.67% in test [1]; 1.3% in [2]; 1.21% in test [3]; -0.487% in [4]; 1.62% in test [5]; 3.44% in test [6]. Besides, the Percent Effect is -2.87% in test [7], -1.58% in test [8], 0% in [9] and 2.48% in test [10].

For `CC(O)(CN1CCC2(CC1)OCCO2)c1cccc(C(F)(F)F)c1` (stereo not given), the Percent Effect is 1.91% in [1]; 10.4% in test [2]; 8.88% in [3]; -0.187% in test [4]; -2.25% in [5]; 2.98% in [6]. Also, the Percent Effect in test [7] is 18.4%; in test [8], 3.92%; in test [9] it was 21.2%; in test [10], -7.48%.

On to `CN(C)c1ccc(C(=O)N2CCN(Cc3cscn3)CC2)cc1F`, for which the Percent Effect in test [1] is 0.885%; in test [2], 13%; in test [3], 8.14%; in test [4], 1.31%; in test [5] it was 3.07%; in test [6], 9.12%. Moreover, the Percent Effect in [7] is -8.07%; in [8] it was -10.8%; in test [9], 23.5%; in test [10] it was -2.52%.

`COCCN1C[C@H]2[C@@H](C1)N(C(=O)c1cccs1)CC[C@H]2OC`: the Percent Effect in test [1] is -5.76%; in test [2], -108%; in [3] it was 1.61%; in test [4] it was 7.11%; in test [5] it was -6.07%; in test [6] it was 4.5%. The Percent Effect was -13.9% in test [7], 1.58% in [8], 7.69% in [9] and 1.4% in test [10].

With `CNC(=O)[C@@H]1C[C@H]2CN(Cc3nccs3)C[C@H]2N1C`, the Percent Effect in [1] was 0.644%; in test [2], 27.3%; in test [3] it was -2.68%; in test [4], 0.75%; in [5], 2.28%; in [6], 19.7%. Besides, the Percent Effect in test [7] was 11.3%; in test [8] it was 12.6%; in [9] it was 22.5%; in test [10], -5.35%.

Take `CCc1nc(C2CCCN2C(=O)c2ccc3c(c2)nc(C)n3C)no1` (stereo not given): the Percent Effect in test [1] was -0.423%; in test [2], -2.67%; in test [3] it was 4.72%; in [4], -2.41%; in test [5] it was 1.77%; in [6], 3.31%. The Percent Effect in test [7] is 7.34%; in [8] it was 1.58%; in [9], 0%; in [10] it was -6.99%.

For `CCc1nc(CN(C)C2CCN(CCNS(=O)(=O)CC)C2)no1` (stereo not given), the Percent Effect is 1.97% in test [1]; 5.33% in test [2]; -3.88% in test [3]; -6.83% in test [4]; -2.22% in test [5]; 18.1% in [6]. In addition, the Percent Effect in test [7] was 14.6%; in test [8], -1.58%; in [9] it was -2.56%; in test [10], -8.45%.

In the case of `CCn1c(Cn2cncn2)nnc1C1CCN(Cc2ccc(C)o2)CC1`, the Percent Effect was -6.62% in test [1]; 5.41% in [2]; 5.22% in test [3]; 3.78% in test [4]; 2.45% in test [5]; 9.07% in [6]. The Percent Effect is 5.52% in test [7], 4.79% in test [8], 14.6% in [9] and -3.96% in test [10].

Turning to `O=C(Nc1cccc2c1CCCC2)C1CCCN1c1nccs1` (stereo not given), the Percent Effect in test [1] was -1.27%; in test [2] it was 5.13%; in test [3], 1.32%; in test [4], -0.845%; in test [5] it was 4.51%; in [6] it was 5.55%. For the same molecule, the Percent Effect in [7] is -6.07%; in [8] it was 8.13%; in [9] it was 20.5%; in test [10], 13.6%.

Turning to `COCc1c(C(=O)NC2CCCC2)nnn1-c1ccc(C)cc1`, the Percent Effect in test [1] is 106%; in test [2], 9.33%; in test [3], -6.27%; in test [4] it was -2.37%; in [5], 0.443%; in [6], 8.54%. Also, the Percent Effect is 14.6% in test [7], -2.12% in test [8], 7.5% in test [9] and -17.9% in test [10].

As to `COc1ccc2c(c1)OCC(CNC(=O)c1ccncc1)C2` (stereo not given), the Percent Effect was -6.47% in [1]; 13.5% in test [2]; 11.5% in test [3]; 7.66% in test [4]; 43.7% in test [5]; 20.4% in test [6]. The Percent Effect in test [7] was 32.2%; in test [8], 7.98%; in test [9], 19.5%; in test [10], 71.9%.
